Source: PubChem BioAssay
Shown are actives, neighbours in structure and some others; about 12% of the full set was active somewhere.
JMJD2A Tudor inh: JMJD2A Tudor domain (human) inhibition | O75164 | AlphaScreen JMJD2A-Tudor / H3K4me3 peptide binding | Potency, µM (titrated, usually from 114 µM), for inactives: top-dose activity change, negative = inhibition, most hits filed as inhibitors | 390,000 compounds, 4.4% hits; note: % is set by controls: 0 for no effect and ±100 for the full control effect; nearly all actives have a fitted effect of over 50% in size
BAZ2B block: BAZ2B (human) inhibition; Q9UIF8; AlphaScreen BAZ2B-H3K14Ac peptide displacement; Potency, µM (doses to about 114 µM), without a hit: top-dose activity change, negative = inhibition, usual class: inhibitors; 360,000 compounds, 4.4% hits; AID 504333; note: % is set by controls: 0 for no effect and ±100 for the full control effect; nearly all actives have a fitted effect of over 60% in size
Target sequence (Q9UIF8 whole entry, looked up): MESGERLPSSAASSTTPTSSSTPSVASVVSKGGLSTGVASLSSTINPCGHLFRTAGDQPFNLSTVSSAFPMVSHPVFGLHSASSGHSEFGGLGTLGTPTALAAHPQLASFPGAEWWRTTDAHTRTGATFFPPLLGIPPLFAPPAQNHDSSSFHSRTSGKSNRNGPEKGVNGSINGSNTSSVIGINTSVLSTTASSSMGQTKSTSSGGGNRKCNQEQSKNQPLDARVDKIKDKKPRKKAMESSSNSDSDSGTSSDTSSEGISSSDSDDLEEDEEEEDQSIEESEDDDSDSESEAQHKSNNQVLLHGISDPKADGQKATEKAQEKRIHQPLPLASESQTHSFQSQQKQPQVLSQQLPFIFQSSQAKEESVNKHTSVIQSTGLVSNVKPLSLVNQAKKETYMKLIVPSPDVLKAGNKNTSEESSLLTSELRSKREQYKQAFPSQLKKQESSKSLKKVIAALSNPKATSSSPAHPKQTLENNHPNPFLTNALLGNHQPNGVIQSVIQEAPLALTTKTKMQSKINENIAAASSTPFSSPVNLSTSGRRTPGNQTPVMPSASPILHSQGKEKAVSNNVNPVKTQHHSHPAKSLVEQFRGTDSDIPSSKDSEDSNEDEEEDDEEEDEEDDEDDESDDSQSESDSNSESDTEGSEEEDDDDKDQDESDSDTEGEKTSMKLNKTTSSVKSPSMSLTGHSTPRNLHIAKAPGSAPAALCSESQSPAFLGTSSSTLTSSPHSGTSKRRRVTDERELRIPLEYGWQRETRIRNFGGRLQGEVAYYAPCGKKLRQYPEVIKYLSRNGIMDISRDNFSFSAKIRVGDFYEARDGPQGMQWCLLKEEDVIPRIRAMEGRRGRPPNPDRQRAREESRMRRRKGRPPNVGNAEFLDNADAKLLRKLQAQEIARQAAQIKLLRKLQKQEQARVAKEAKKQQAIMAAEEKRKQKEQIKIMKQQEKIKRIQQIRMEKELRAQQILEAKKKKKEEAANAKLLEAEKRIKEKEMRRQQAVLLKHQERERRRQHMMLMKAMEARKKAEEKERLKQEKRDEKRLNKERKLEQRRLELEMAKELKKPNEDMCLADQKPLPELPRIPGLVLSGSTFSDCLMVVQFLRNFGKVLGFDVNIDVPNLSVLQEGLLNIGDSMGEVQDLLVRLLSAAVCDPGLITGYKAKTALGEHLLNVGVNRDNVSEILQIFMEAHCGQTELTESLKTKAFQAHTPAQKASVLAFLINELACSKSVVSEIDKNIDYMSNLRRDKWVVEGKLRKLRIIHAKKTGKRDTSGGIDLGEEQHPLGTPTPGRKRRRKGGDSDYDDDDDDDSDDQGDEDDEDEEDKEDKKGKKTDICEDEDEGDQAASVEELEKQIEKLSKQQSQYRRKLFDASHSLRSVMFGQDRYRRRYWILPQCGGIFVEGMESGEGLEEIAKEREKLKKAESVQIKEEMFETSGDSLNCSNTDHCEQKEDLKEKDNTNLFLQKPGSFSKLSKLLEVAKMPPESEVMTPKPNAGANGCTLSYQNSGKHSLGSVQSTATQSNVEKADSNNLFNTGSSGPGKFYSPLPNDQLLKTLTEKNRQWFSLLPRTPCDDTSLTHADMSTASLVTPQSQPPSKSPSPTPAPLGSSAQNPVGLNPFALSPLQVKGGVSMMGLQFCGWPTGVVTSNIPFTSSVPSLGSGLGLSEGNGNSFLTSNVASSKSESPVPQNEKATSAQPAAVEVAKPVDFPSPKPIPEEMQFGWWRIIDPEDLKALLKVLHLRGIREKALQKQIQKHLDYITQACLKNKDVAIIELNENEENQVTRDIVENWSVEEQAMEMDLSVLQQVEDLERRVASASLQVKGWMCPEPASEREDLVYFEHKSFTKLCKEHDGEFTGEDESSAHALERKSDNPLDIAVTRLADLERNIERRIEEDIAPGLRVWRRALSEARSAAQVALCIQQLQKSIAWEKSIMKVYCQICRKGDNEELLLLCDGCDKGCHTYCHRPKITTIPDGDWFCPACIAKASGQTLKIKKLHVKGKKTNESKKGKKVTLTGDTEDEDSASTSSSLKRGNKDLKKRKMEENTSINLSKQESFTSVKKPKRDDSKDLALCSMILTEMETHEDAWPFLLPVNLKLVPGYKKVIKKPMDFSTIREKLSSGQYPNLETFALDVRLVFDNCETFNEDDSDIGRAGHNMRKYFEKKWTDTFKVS
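BAZ2B 50 nM plus b-H3(5-23)K14Ac 50 nM, PBS pH 7.4/0.01% Tween-20, 30 min RT; compound added (max 110 uM), 30 min RT; streptavidin donor/Ni-chelate acceptor beads 10 ug/mL final, 20 min dark; AlphaScreen read.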
HP1b chromo inh: HP1-beta chromodomain-methylated histone interaction inhibition. 390,000 compounds, 0.56% hits. AID 540317. AlphaScreen HP1-beta / biotin-H3K9me3 peptide binding. Potency, µM (titrated, usually from 114 µM), for the others: at the highest dose activity change, negative = inhibition, most hits filed as inhibitors; note: nearly all actives have a fitted effect of over 70% in size
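HP1-beta protein (50 nM final) preincubated 30 min at room temperature with biotinylated H3(1-18)K9me3 peptide (50 nM) in PBS pH 7.4, 0.01% Tween-20, then compound added for 30 min. AlphaScreen streptavidin donor/nickel chelate acceptor beads (10 ug/mL final), 30 min dark, luminescence read.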
Sfp PPTase inh: Sfp phosphopantetheinyl transferase inhibition | Q9F4F7 | Biochemical Sfp PPTase activity, qHTS | Potency, µM, without a hit: largest response in the series, negative = inhibition, actives largely listed as inhibitors | 310,000 compounds, 3.5% hits;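 note: the enzyme is Sfp with the accession as filed and its product quenches rhodamine fluorescence; 0% = enzyme reaction without inhibitor and -100% = no enzyme wells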
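Sfp 15 nM + cpd, 15 min RT; start w/ rhodamine-CoA 5 uM, BHQ-2-YbbR 12.5 uM (final); 50 mM Hepes pH 7.6, 10 mM MgCl2, 0.01% NP-40, 0.01% BSA; read 525/598 nm at 0 and 30 min.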
G9a block: G9a (human) methyltransferase inhibition; Q96KQ7; G9a H3K9 monomethylation, AlphaScreen, 2 h; Potency, µM (series often up to 102 µM), for inactives: top-dose activity, negative = inhibition, usual class: inhibitors; 350,000 compounds, 8.8% hits; note: % is set by controls: 0 for no effect and ±100 for the full control effect; nearly all actives have a fitted effect of over 75% in size
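Chemiluminescent proximity detection of H3K9 monomethylation, read after 10 min bead incubation in the dark. Reaction: 20 nM G9a, 500 nM biotin-H3K9 peptide, 20 uM SAM cofactor, 2 h, room temperature, following 15 min enzyme-compound preincubation.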
L3MBTL1 inh: inhibitors of human L3MBTL1; Q9Y468; AlphaScreen L3MBTL1–H3K9me1 peptide binding; Potency, µM (top dose mostly 57.1 µM), without a hit: top-dose activity, negative = inhibition, hits mostly inhibitors; 230,000 compounds, 0.66% hits; AID 485360; note: % is set by controls: 0 for no effect and ±100 for the full control effect; nearly all actives have a fitted effect of over 60% in size
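Displacement of a biotinylated histone H3(1-15) peptide monomethylated at Lys9 (75 nM) from L3MBTL1 (50 nM) was measured by AlphaScreen after a 30 min room-temperature compound incubation; cefsulodin titration served as intraplate control.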
Starred values were filed as active, the others as inactive; ? = inconclusive; / = not tested or not shown; ! = a repeat was not active; [ ] = another dose, or the depositor's remark. Calls come from the whole dose curve; as a rule, active = well fitted curve in the direction sought with a large enough effect; inconclusive = small, poorly fitted or top-dose-only effect, or another doubt; inactive = no such curve, though single readings can be large; an effect the other way counts as inactive or inconclusive. Potency is the fitted concentration of half-maximal effect.

SMILES	JMJD2A Tudor inh	BAZ2B block	HP1b chromo inh	Sfp PPTase inh	G9a block	L3MBTL1 inh
COc1ccc(NC(=O)C2=C(C)Nc3ncnn3C2c2ccc(O)cc2)cc1 (stereo unspecified)	-3.8%	-12.5%	19.9%[57 µM]	/	9.8%[59 µM]	/
O=c1cc(CN2CCN(c3ccccc3O)CC2)nc2sccn12	?	-2.5%	9.4%	-8.8%	-9.9%	/
O=C(NC(=S)NNC(=O)c1cccs1)c1ccco1	2.2%	79.4%[57.1 µM]	33.3%	79.4µM*	?	50.2%
Cc1ccc(S(=O)(=O)CCC(=O)NCCN2C(=O)S/C(=C\c3ccccc3)C2=O)cc1	-10.7%	10.9%	27.4%	-4.1%	9.2%	-4.5%
CCCCn1c(-c2cccnc2)n[nH]c1=S	8.91µM*	4.7%	18.5%	?	25.1µM*	-2.3%
O=C(CCN1CCCCC1c1cccnc1)NCc1ccccc1 (stereo unspecified)	-1.8%	2.8%	53.2%	11.5%	?	-1.0%
CN(C)c1ccc(NC(=O)C2CCCN(S(=O)(=O)c3ccccc3)C2)cc1 (stereo unspecified)	-22.6%[57.1 µM]	?	12.2%	-2.3%	8.91µM*	-23.0%
CC1CCc2c(sc(NC(=O)c3nc4ncccn4n3)c2C#N)C1 (stereo unspecified)	?	-24.8%	?	22.4µM*	3.16µM*	/
COCCNC(=S)NNc1cccc(C(=O)O)c1	10µM*	/	?	7.08µM*	10µM*	/
Cc1cc(C)cc(C(=O)N/N=C/c2ccoc2)c1	-13.4%	-1.2%	21.4%	26.7%	44.8%	/
O=C(CSc1nc(-c2ccccc2)ns1)NCC1CCCO1 (stereo unspecified)	-4.1%	-16.4%	-6.3%	35.5µM*	22.4µM*	/
Cc1cccc(OCc2n[nH]c(=S)o2)c1C	-12.9%	56.2µM*	50.0%	-2.2%	20µM*	1.4%
O=C(O)c1ccc(CSc2nc(-c3ccc(Cl)cc3)cc(C(F)(F)F)n2)cc1	?	?	28.5%	50.1µM*	-28.6%	-14.4%
COc1cccc(OCC(O)CN2CCC(Cc3ccccc3)CC2)c1 (stereo unspecified)	4.1%	1.8%	27.2%	-0.8%	14.5%[2.33 µM]	-2.6%
CCCCCCCCCCCCCCC[C@@H](O)[C@@H](N)CO	-12.4%	/	-11.1%	44.7µM*!	2.0%[59 µM]	/
CCC(=O)N1CCc2cc(CNC(=O)c3ccccc3C)ccc21	-17.0%	-0.7%	21.9%	/	-0.7%[59 µM]	/
CCOC(=O)c1ccccc1NC(=O)N(Cc1ccco1)C1CCN(C(C)=O)CC1	-22.1%	-15.5%	28.4%	/	-6.2%[59 µM]	/
O=C(CNC(=O)c1ccncc1)Nc1ccc(F)c(F)c1	36.5%	-12.4%	55.0%	15.0%	11.3%	/
Cn1nccc1C(=O)NC(=S)Nc1sc2c(c1C#N)CCCCC2	-9.3%	-4.0%	14.4%	-17.3%	50.1µM*	6.0%
Cc1ccc(CNC(=O)CSc2nc3ccsc3c(=O)n2-c2ccc(Br)cc2)cc1	-6.3%	-4.3%	21.7%	/	-2.4%[59 µM]	/
CC(C)CC(=O)N1CCN(C(=O)c2ccco2)CC1	-1.7%	6.7%	35.8%	18.3%	-11.2%	/
Cc1cc(C)c2c(c1)/C(=N/Nc1ccc(S(N)(=O)=O)cc1[N+](=O)[O-])CCC2	-15.5%	-31.6%	13.6%[57 µM]	5.8%	39.8µM*	-10.3%
O=C(Nc1nc(-c2ccccn2)cs1)c1ccc(-c2ccccc2F)o1	?	79.4µM*	38.9%	/	43.1%[12.7 µM]	?
CCOc1ccc(NC2=C(Cl)C(=O)N(Cc3ccccc3)C2=O)cc1	?	?	?	13.4%	-45.4%	-20.7%
COc1ccc(NC(=O)c2c(-c3ccc(C)cc3)nnc3ccccc23)c(OC)c1	-32.1%	?	0.3%	/	-9.8%[59 µM]	/
SMILES	JMJD2A Tudor inh	BAZ2B block	HP1b chromo inh	Sfp PPTase inh	G9a block	L3MBTL1 inh
Cc1ccc(-n2ncc(C(=O)NCCN3CCN(C)CC3)c2C2CCN(C(=O)OC(C)(C)C)CC2)c(C)c1	-19.4%	5.7%[57.1 µM]	18.8%	/	-28.7%[59 µM]	/
CC(C)(C)c1ccc(C2CC2C(=O)N/N=C\c2ccc[nH]2)cc1 (stereo unspecified)	56.2µM*	?	?	15.2%	39.8µM*	?
CCOC(=O)c1ccc(-c2ccc(/C=N/NC(=O)CN(c3ccccc3Cl)S(C)(=O)=O)o2)cc1	-13.7%	?	6.2%[57 µM]	-11.9%	12.0%[59 µM]	-4.0%
CCN(C(=O)c1ccc2c(c1)N(Cc1cccc(Cl)c1)C(=O)c1ccccc1S2=O)c1ccccc1 (stereo unspecified)	-16.3%	-8.5%	1.4%	/	-26.6%[59 µM]	/
CCCCn1c(-c2cccnc2)nc2cc3[nH]c(=O)c(C(C)C)nc3cc21	-12.1%	-5.8%	47.3%	2.1%	?	-4.1%
Cc1ccc(-n2c(-c3cccc(C)c3)n[nH]c2=S)cc1	20µM*	-27.8%	-7.9%	-7.6%	-126.8%	/
COc1ccc(-c2c(C)nn3c(-c4ccccc4)cc(-c4ccccc4)nc23)cc1OC	-26.9%	?	?	/	?	/
Cc1cc(=O)c2c(O)c(O)ccc2o1	3.16µM*	?	6.9%	79.4µM*	1.78µM*	17.8µM*
Cc1oc2ncn(CC(C)C)c(=O)c2c1C(=O)NC(C)c1ccccc1 (stereo unspecified)	-18.1%	8.9%[57.1 µM]	3.4%	/	-1.1%[59 µM]	/
Cc1cc(Nc2cccc(C(F)(F)F)c2)nc2ccc(NC(=O)c3cncc(Br)c3)cc12	-3.3%	10.0%	38.5%	/	17.8%[59 µM]	/
COc1ccc(C(C)(C)C)cc1NC(=S)NCCN1CCOCC1	-18.5%	-12.6%	-12.7%	17.8µM*	44.7µM*	?
CCN1CCN(c2ccc(S(=O)(=O)N3CCOCC3)cc2NC(=O)/C=C/c2ccc(OC)c(OC)c2)CC1	-20.0%	6.2%	9.7%	/	14.1µM*	-6.0%
COCc1nnc(NC(=O)c2ccc(S(=O)(=O)N(C)C3CCCCC3)cc2)o1	79.4µM*	?	32.6%	-4.3%	?	4.7%
O=C(Nc1nn[nH]n1)c1cccc(Oc2ccccc2)c1	?	11.9%	29.9%	-6.5%	39.8µM*	-0.1%
O=C(NNC(=O)c1cccs1)c1ccco1	-4.1%	-8.9%	34.7%	89.1µM*	-4.3%	4.5%
CC(=C\c1ccccc1)/C=C1/SC(=S)N(CCC(=O)O)C1=O	?	?	5.5%	?	5.5%[2.33 µM]	/
COc1ccc(NC2=C(NCCO)C(=O)c3ccccc3C2=O)cc1	?	22.4µM*	15.8µM*	-1.2%	14.1µM*	?
COCCN1CSC(=S)N(Cc2ccco2)C1	?	-0.4%	-29.5%	31.6µM*	44.7µM*	0.8%
CCOC(=O)C(C(=O)Nc1ccccn1)C1CCCCC1 (stereo unspecified)	89.1µM*	0.7%	21.4%	-16.6%	50.1µM*	4.3%
Cc1cccc(N2CCN(C(=O)Cn3c(C)c4cnn(-c5ccccc5)c(=O)c4c3C)CC2)c1C	-32.9%	?	13.1%	/	-24.4%[59 µM]	/
O=C1c2[nH]nc(-c3ccccc3O)c2C(c2ccc(F)cc2)N1CCO (stereo unspecified)	-12.2%	-11.7%	44.9%	/	1.8%[59 µM]	/
COc1cccc(NC(=O)Cn2c(=O)n(CCc3ccccc3)c(=O)c3c4c(sc32)CN(C(C)=O)CC4)c1	-16.4%	-10.3%	8.4%	/	?	/
